In PubChem BioAssay (EPA / NIEHS):
The source made the active and inactive calls. Rule for the calls: active = hit-call score of the fitted dose curve at least 0.9, where 1 is the maximum; inactive = score below 0.9.

Test: ATG_CRE_CIS: Attagene CIS-FACTORIAL HepG2 Assay for human cAMP Responsive Element (CRE) binding protein 3 (AID 2282926)
Conditions: HepG2 CRE cis-reporter, Attagene multiplexed mRNA; actives raise or lower the signal
Protocol: ATG_CIS is a cell-based, multiplexed-readout assay that uses HepG2, a human liver cell line, with measurements taken at 24 hours after chemical dosing in a 24-well plate.ATG_CRE_CIS is one of 52 assay component(s) measured or calculated from the ATG_CIS assay. It is designed to make measurements of mRNA induction, a form of inducible reporter, as detected with fluorescence intensity signals by Reverse transcription polymerase chain reaction (RT-PCR) and Capillary electrophoresis technology.Data from the assay component ATG_CRE_CIS was analyzed into 1 assay endpoint. This assay endpoint, ATG_CRE_CIS, was analyzed with bidirectional fitting relative to DMSO as the negative control and baseline of activity. Using a type of inducible reporter, measures of mRNA for gain or loss-of-signal activity can be used to understand the reporter gene at the transcription factor-level as they relate to the gene CREB3. Furthermore, this assay endpoint can be referred to as a primary readout, because this assay has produced multiple assay endpoints where this one serves a reporter gene function. To generalize the intended target to other relatable targets, this assay endpoint is annotated to the dna binding intended target family, where the subfamily is basic leucine zipper.
Human liver HepG2 cells are transiently transfected with multiple reporter transcription units (MRTUs) in 6-well plates using FuGene 6 reagent (Roche; 3 ml FuGene/1 mg DNA). The MRTU constructs are regulated by a cis-regulating element (promoter). […] A major difference between the CIS and TRANS system is that in CIS activities of endogenous TFs are measured, whereas the TRANS assay evaluates changes in activities of exogenous, chimeric NR-Gal4 proteins. […] At the end of 24 hour incubation, total RNA was isolated using TriZol reagent (Invitrogen). The isolated RNA is then reverse-transcribed using oligo(dT) primer and Mo-MLV reverse transcriptase (Invitrogen) with DNAse I (Ambion) treatment for 30 min. The one-tenth of the produced cDNA was amplified by PCR using Taq DNA polymerase (Invitrogen) and two reporter sequence-specific primers. The PCR products were fluorescently labeled by primer extension with 6-arboxyfluorescein (6-FAM) 5'-labeled reporter sequence-specific primer (2 min at 95 C, 20 s at 68 C and 10 min at 72 C) and these products were digested with 5U of HpaI (New England Biolabs) for 2h at 37 C. The fragments were purified using Qiaquick PCR columns (Qiagen), analyzed on an ABI 3130xL genetic analyzer (Applied Biosystems) with peak positions identified by using a set of X-rhodamine (ROX)-labeled MapMarker1000 molecular weight standards (BioVentures). The raw capillary electrophoresis data was processed using Attagraph software (Attagene).

Row | SMILES | outcome | AC50
1 | CSc1ccc(Cl)cc1 | inactive | –
2 | CCOCN(C(=O)CS(=O)(=O)O)c1c(C)cccc1CC | inactive | –
3 | CCN(CC)c1ccc(N=Nc2ccccc2)cc1 | inactive | –
4 | Cc1cccc(C)n1 | inactive | –
5 | CC(C)(C)c1cc(CCC(=O)NCCCCCCNC(=O)CCc2cc(C(C)(C)C)c(O)c(C(C)(C)C)c2)cc(C(C)(C)C)c1O | inactive | –
6 | COc1ccccc1C=O | inactive | –
7 | NS(=O)(=O)C(F)(F)C(F)(F)C(F)(F)C(F)(F)C(F)(F)C(F)(F)F | inactive | –
8 | CC(C)Nc1ccc(NC(C)C)c2c1C(=O)c1ccccc1C2=O | inactive | –
9 | CCC(=O)OC(C)c1ccccc1 (stereo not given) | inactive | –
10 | CC(C)OC=O | inactive | –
11 | O=C1C=CC(=O)N1c1ccccc1 | inactive | –
12 | O=S(=O)(O)CCC(F)(F)C(F)(F)C(F)(F)C(F)(F)F | inactive | –
13 | CN(N=O)C(=O)N[C@@H]1[C@@H](O)[C@H](O)[C@@H](CO)O[C@@H]1O | inactive | –
14 | Cc1ccc2c(c1)OCC(=O)CO2 | inactive | –
15 | CC1=CC2C3C=CC(C3)C2C1C (stereo not given) | inactive | –
16 | O=C1C=CC(=O)N1c1ccc(Cc2ccc(N3C(=O)C=CC3=O)cc2)cc1 | – | 33.4 µM (active)
17 | C=C(C)CCCC | inactive | –
18 | OC(O)C(F)(F)C(F)(F)F | inactive | –
19 | O=c1[nH]cccc1O | inactive | –
20 | OCC(F)(F)C(F)(F)C(F)(F)C(F)(F)C(F)(F)C(F)(F)CO | inactive | –

Row | SMILES | outcome | AC50
21 | NC(=O)C(F)(F)C(F)(F)C(F)(F)C(F)F | inactive | –
22 | O=C(O)C(F)(F)C(F)(F)C(F)(F)OC(F)(F)F | inactive | –
23 | CCOC(C=C(C)CCC=C(C)C)OCC | inactive | –
24 | CCOC(=O)CCC(C)=O | inactive | –
25 | O=S(=O)(Cl)C(F)(F)C(F)(F)C(F)(F)C(F)(F)C(F)(F)C(F)(F)C(F)(F)C(F)(F)F | inactive | –
26 | O=C(Cl)C(F)(F)C(F)(F)C(F)(F)C(F)(F)C(F)(F)C(F)(F)F | inactive | –
27 | Brc1nc2ccccc2s1 | inactive | –
28 | OCCCCC(F)(F)C(F)(F)C(F)(F)C(F)(F)F | inactive | –
29 | CN(C(=O)C(F)(F)C(F)(F)C(F)(F)F)[Si](C)(C)C | inactive | –
30 | O=C(O)CCC(F)(F)C(F)(F)C(F)(F)C(F)(F)C(F)(F)C(F)(F)C(F)(F)F | inactive | –
31 | N#Cc1ccccc1O | inactive | –
32 | OCCC(O)CO (stereo not given) | inactive | –
33 | C=CC(=O)OCCC(F)(F)C(F)(F)C(F)(F)C(F)(F)F | inactive | –
34 | O=C(O)C(F)(F)C(F)(F)C(F)(F)C(F)(F)C(F)(F)C(F)(F)C(F)F | inactive | –
35 | Cc1ccc([N+](=O)[O-])c(C)c1 | inactive | –
36 | CCN(CC)c1ccc(C=O)cc1 | inactive | –
37 | CCc1ccc(C)nc1 | inactive | –
38 | CC(C)CC=C(C=O)c1ccccc1 | inactive | –
39 | COCCOCCC[Si](C)(O[Si](C)(C)C)O[Si](C)(C)C | inactive | –
40 | C[Si](Cl)(Cl)CCC(F)(F)C(F)(F)C(F)(F)C(F)(F)C(F)(F)C(F)(F)F | inactive | –
